Measured values taken from PubChem BioAssay AID1159580 (chemical genetic matrix, 2015).
“And” between values parts separate entries of the source, which are not always exact repeats. Identical values can stand only once. Among all 5,500 compounds or so, about 2,000 (36%) were called active. Inconclusive results (about 18%) are left out. Cut-off read from the data, not from the text of the source: active = normalized growth mostly below about 0.91 (no sharp cut-off); inconclusive = no clear call, values can overlap the other calls; inactive = mostly above about 0.92. Some of the results follow.

Test: chemical genetic growth profiling, strain panel (AID 1159580);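 note: tested at 20 µM; growth read once vehicle control cultures reached saturation at 30 °C; 1 = growth at the plate median or of vehicle wells; lower values mean less growth of the strain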
Details: growth OD

Measured: normalized growth

CC(CCc1ccccc1)NCC(O)c1ccc(O)c(C(N)=O)c1 (stereo not given)
inactive: S. cerevisiae deletion strains, locus YJR075W, strain HOC1, active compounds read low 1 | S. cerevisiae deletion strains, locus YKL009W, strain mrt4, active compounds read low 1.01 | S. cerevisiae deletion strains, locus YKL068W, active compounds read low 1.01 | S. cerevisiae deletion strains, locus YKL085W, strain MDH1 (second series), active compounds read low 1.01 | S. cerevisiae deletion strains, locus YKL085W, strain MDH1, active compounds read low 1.01 | S. cerevisiae deletion strains, locus YKL160W, strain elf1, active compounds read low 1 | S. cerevisiae deletion strains, locus YKL190W, strain CNB1, active compounds read low 1 | S. cerevisiae deletion strains, locus YKR001C, strain vps1, active compounds read low 1.03 | S. cerevisiae deletion strains, locus YKR026C, strain gcn3, active compounds read low 1.01 | S. cerevisiae deletion strains, locus YKR091W, strain srl3, active compounds read low 0.997 | S. cerevisiae deletion strains, locus YLL001W, strain dnm1, active compounds read low 1 | S. cerevisiae deletion strains, locus YLL026W, active compounds read low 1 | S. cerevisiae deletion strains, locus YLL041C, strain sdh2, active compounds read low 1 | S. cerevisiae deletion strains, locus YLR027C, strain aat2, active compounds read low 0.992 | S. cerevisiae deletion strains, locus YLR039C, strain RIC1, active compounds read low 1.05 | S. cerevisiae deletion strains, locus YLR058C, strain SHM2, active compounds read low 1 | S. cerevisiae deletion strains, locus YLR102C, strain apc9, active compounds read low 1.01 | S. cerevisiae deletion strains, locus YLR113W, strain HOG1, active compounds read low 1.08 | S. cerevisiae deletion strains, locus YLR221C, strain rsa3, active compounds read low 1.01 | S. cerevisiae deletion strains, locus YLR258W, strain gsy2, active compounds read low 1.01 | S. cerevisiae deletion strains, locus YLR262C, strain YPT6 (second series), active compounds read low 1.02 | S. cerevisiae deletion strains, locus YLR262C, strain YPT6, active compounds read low 1.04 | S. cerevisiae deletion strains, locus YLR268W, strain sec22, active compounds read low 1.02 | S. cerevisiae deletion strains, locus YLR320W, strain mms22, active compounds read low 1.02 | S. cerevisiae deletion strains, locus YLR330W, strain CHS5, active compounds read low 1.01 | S. cerevisiae deletion strains, locus YLR342W, strain FKS1 (second series), active compounds read low 1.08 | S. cerevisiae deletion strains, locus YLR342W, strain FKS1, active compounds read low 1.01 | S. cerevisiae deletion strains, locus YLR357W, strain rsc2, active compounds read low 0.96 | S. cerevisiae deletion strains, locus YLR370C, strain arc18, active compounds read low 1 | S. cerevisiae deletion strains, locus YLR371W, strain rom2, active compounds read low 1.02 | S. cerevisiae deletion strains, locus YLR384C, strain iki3, active compounds read low 1.02 | S. cerevisiae deletion strains, locus YLR418C, strain cdc73, active compounds read low 1.06 | S. cerevisiae deletion strains, locus YML016C, strain PPZ1, active compounds read low 1.01 | S. cerevisiae deletion strains, locus YML032C, strain rad52, active compounds read low 0.996 | S. cerevisiae deletion strains, locus YML120C, strain ndi1, active compounds read low 1.01 | S. cerevisiae deletion strains, locus YML124C, strain tub3, active compounds read low 1.01 | S. cerevisiae deletion strains, locus YMR058W, strain fet3, active compounds read low 1 | S. cerevisiae deletion strains, locus YMR078C, strain ctf18, active compounds read low 1.01 | S. cerevisiae deletion strains, locus YMR125W, strain sto1, active compounds read low 0.997 | S. cerevisiae deletion strains, locus YMR129W, active compounds read low 1.01 | S. cerevisiae deletion strains, locus YMR205C, strain PFK2, active compounds read low 1.01 | S. cerevisiae deletion strains, locus YMR223W, strain ubp8, active compounds read low 1.04 | S. cerevisiae deletion strains, locus YMR231W, strain pep5, active compounds read low 1.01 | S. cerevisiae deletion strains, locus YMR263W, strain SAP30, active compounds read low 0.988 | S. cerevisiae deletion strains, locus YMR307W, strain GAS1, active compounds read low 1.04 | S. cerevisiae deletion strains, locus YNL067W, strain RPL9B, active compounds read low 0.988 | S. cerevisiae deletion strains, locus YNL071W, strain lat1, active compounds read low 1 | S. cerevisiae deletion strains, locus YNL153C, strain GIM3, active compounds read low 0.979 and 1.02 | S. cerevisiae deletion strains, locus YNL175C, strain NOP13, active compounds read low 1.01 | S. cerevisiae deletion strains, locus YNL183C, strain NPR1, active compounds read low 0.986 | S. cerevisiae deletion strains, locus YNL197C, strain WHI3, active compounds read low 0.999 | S. cerevisiae deletion strains, locus YNL209W, strain ssb2, active compounds read low 1.01 | S. cerevisiae deletion strains, locus YNL224C, strain SQS1, active compounds read low 1.01 | S. cerevisiae deletion strains, locus YNL233W, strain BNI4, active compounds read low 0.994 | S. cerevisiae deletion strains, locus YNL248C, strain rpa49, active compounds read low 0.998 | S. cerevisiae deletion strains, locus YNL250W, strain rad50, active compounds read low 1.03 | S. cerevisiae deletion strains, locus YNL271C, strain bni1, active compounds read low 1.01 | S. cerevisiae deletion strains, locus YNL298W, strain CLA4, active compounds read low 1.02 | S. cerevisiae deletion strains, locus YNL307C, strain MCK1, active compounds read low 1.03 | S. cerevisiae deletion strains, locus YNL322C, strain KRE1 (second series), active compounds read low 0.993 | S. cerevisiae deletion strains, locus YNL322C, strain KRE1, active compounds read low 0.998 | S. cerevisiae deletion strains, locus YNR049C, strain mso1, active compounds read low 0.999 | S. cerevisiae deletion strains, locus YNR052C, strain pop2, active compounds read low 1.02 | S. cerevisiae deletion strains, locus YOL006C, strain TOP1, active compounds read low 0.976 | S. cerevisiae deletion strains, locus YOL012C, strain htz1 0.754 | S. cerevisiae deletion strains, locus YOL147C, strain pex11, active compounds read low 1.01 | S. cerevisiae deletion strains, locus YOR001W, strain rrp6, active compounds read low 1.02 | S. cerevisiae deletion strains, locus YOR061W, strain CKA2, active compounds read low 1.01 | S. cerevisiae deletion strains, locus YOR069W, strain VPS5, active compounds read low 1 | S. cerevisiae deletion strains, locus YOR070C, strain gyp1, active compounds read low 0.996 | S. cerevisiae deletion strains, locus YOR080W, strain dia2, active compounds read low 0.999 | S. cerevisiae deletion strains, locus YOR083W, strain WHI5 (second series), active compounds read low 1.02 | S. cerevisiae deletion strains, locus YOR083W, strain WHI5, active compounds read low 1.01 | S. cerevisiae deletion strains, locus YOR106W, strain vam3, active compounds read low 1.02 | S. cerevisiae deletion strains, locus YOR136W, strain idh2, active compounds read low 1 | S. cerevisiae deletion strains, locus YOR144C, strain elg1, active compounds read low 1.01 | S. cerevisiae deletion strains, locus YOR184W, strain ser1, active compounds read low 1.01 | S. cerevisiae deletion strains, locus YOR231W, strain MKK1, active compounds read low 1.07 | S. cerevisiae deletion strains, locus YOR265W, strain rbl2, active compounds read low 0.992 | S. cerevisiae deletion strains, locus YOR270C, strain vph1, active compounds read low 1.04 | S. cerevisiae deletion strains, locus YOR290C, strain snf2, active compounds read low 1.03 | S. cerevisiae deletion strains, locus YOR316C, strain cot1, active compounds read low 1.02 | S. cerevisiae deletion strains, locus YPL051W, strain arl3, active compounds read low 1 | S. cerevisiae deletion strains, locus YPL055C, strain LGE1, active compounds read low 0.945 and 0.997 | S. cerevisiae deletion strains, locus YPL078C, strain atp4, active compounds read low 1 | S. cerevisiae deletion strains, locus YPL106C, strain sse1, active compounds read low 1.01 | S. cerevisiae deletion strains, locus YPL240C, strain hsp82, active compounds read low 1.01 | S. cerevisiae deletion strains, locus YPL241C, strain CIN2, active compounds read low 1 | S. cerevisiae deletion strains, locus YPL256C, strain CLN2, active compounds read low 1.04 | S. cerevisiae deletion strains, locus YPR119W, strain clb2, active compounds read low 1.02 | S. cerevisiae deletion strains, locus YPR141C, strain kar3, active compounds read low 1.01 | S. cerevisiae deletion strains, locus YPR163C, strain tif3, active compounds read low 1.03 | S. cerevisiae deletion strains, locus YPR167C, strain met16, active compounds read low 1.01 | S. cerevisiae deletion strains, strain wtn01, active compounds read low 1.03 | S. cerevisiae strains, strain wild type, active compounds read low 1
